From PubChem
Shown are actives, neighbours in structure and some others; about 2.6% of the full set was active somewhere.
GLP-1R inv ag = inverse agonists of human GLP-1 receptor; AID 624417; P43220; 410,000 compounds, 1.6% hits; Potency, µM (titrated, usually from 38.3 µM), inactives show at the top dose activity change, negative = inhibition, usual class: inhibitors; HEK293 GLP-1R CRE-luciferase, luminescence, 24 h; GLP-1R form is constitutively active; further: on the % scale 0 is the no-effect control and ±100 the full control effect; nearly all actives have a fitted effect of over 55% in size
Target sequence (P43220 whole entry, looked up): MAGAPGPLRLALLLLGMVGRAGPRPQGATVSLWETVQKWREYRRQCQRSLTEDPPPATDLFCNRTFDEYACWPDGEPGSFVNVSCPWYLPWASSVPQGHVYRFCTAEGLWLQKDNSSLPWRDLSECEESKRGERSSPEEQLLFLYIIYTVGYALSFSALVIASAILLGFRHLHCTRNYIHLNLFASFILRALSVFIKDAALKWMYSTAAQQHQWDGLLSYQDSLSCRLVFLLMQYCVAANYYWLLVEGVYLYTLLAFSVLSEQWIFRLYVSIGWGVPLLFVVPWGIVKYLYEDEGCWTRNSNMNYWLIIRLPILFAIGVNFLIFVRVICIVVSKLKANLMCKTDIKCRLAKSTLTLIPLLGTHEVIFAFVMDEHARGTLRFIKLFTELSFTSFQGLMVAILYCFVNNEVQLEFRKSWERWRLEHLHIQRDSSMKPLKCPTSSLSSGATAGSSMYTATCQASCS
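HEK293 cells stably co-expressing constitutively active GLP-1R and a cAMP-responsive luciferase reporter were seeded in DMEM with 10% Nu serum, given compounds after 12 h, and incubated 24 h at 37 deg C. Luminescence was then read.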
GLP1R ag = agonists of human GLP-1 receptor; Potency, µM (highest dose often 45.6 µM), inactives show top-dose activation, actives largely listed as activators; 380,000 compounds, 0.007% hits; AID 624172; HEK293 GLP-1R CRE-luciferase, luminescence, 4-6 h; cells express a hypersensitive GLP-1R form; P43220; further: % of control where 0% means no effect
GLP1R cytotox = cytotoxicity in counter-screen for GLP-1R inverse agonists; HEK293 cAMP-luciferase reporter cells, luminescence, 24 h; Potency, µM (doses to about 38.3 µM), inactives show at the highest dose activity change, negative = inhibition, most hits filed as inhibitors; 410,000 compounds, 0.13% hits; AID 624418;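 further: loss of luciferase light is scored as toxicity; on the % scale 0 is the no-effect control and ±100 the full control effect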
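A 23 nL compound transfer followed 12 hours of cell culture at 37 deg C; exposure then lasted 24 hr. Luciferase assay detection reagent was dispensed and plates read for luminescence after a 12 min room-temperature wait.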
BRCA1 expr up = activators of BRCA1 expression. MCF7-BRCA1-FFLuc reporter, luminescence, 48 h; response scale: scaled: vehicle 0%, 10 µM genistein 100%. Potency, µM (titrated, usually from 46.1 µM), for the others: at the top dose activation, hits mostly activators. 380,000 compounds, 1.1% hits. AID 624202; further: nearly all actives have a fitted effect of over 80% in size
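Reporter cells (MCF7, BRCA1 promoter-firefly luciferase) received library compounds across a concentration series for 48 h. End-point luminescence was measured and concentration-effect curves derived after normalization.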
* hit, by the source's call; u = inconclusive; x = not tested or not shown. The call rests on the fitted dose curve; in most records, active means well fitted curve in the direction sought with a large enough effect; inconclusive means small, poorly fitted or top-dose-only effect, or another doubt; inactive means no such curve, though single readings can be large; an effect the other way counts as inactive or inconclusive. Potency means the concentration at half of the fitted maximal effect.

SMILES	GLP-1R inv ag	GLP1R ag	GLP1R cytotox	BRCA1 expr up
Cc1scc(C(=O)N/N=C/c2ccc(OC(C)C)cc2)c1C	u	4%	2%	u
O=C(CN1C(=O)CCC1=O)c1ccc(-c2ccccc2)cc1	31%	2%	-4%	13µM*
Cc1ccccc1NS(=O)(=O)c1c(C(=O)N2CCCCCC2)c(C)n(C)c1C	1%	-4%	-1%	0%
CN1CCN(c2ccc(CNS(=O)(=O)c3ccc(F)cc3Cl)cc2)CC1	u	-2%	20%	0%
COc1ccc(CN(C(=S)Nc2ccccc2)C2CC(=O)N(c3ccc(Cl)cc3)C2=O)cc1 (stereo not drawn)	u	-2%	u	-42%
O=C(OCC(=O)N(Cc1ccccc1)Cc1ccccc1)c1ccccc1NCCO	5.6µM*	18%	4%	41%
Cc1cc(C)cc(NC(=O)CN(C)S(=O)(=O)c2ccc3[nH]c4c(c3c2)CCCC4)c1	u	x	6%	x
N#CCCN1CCN(C(=S)c2ccc(-c3ccc(Cl)c(Cl)c3)o2)CC1	u	36%	-28%	9%
O=C(c1ccc(OC2CCN(CCc3ccccc3)CC2)cc1)N1CCCC(CCCO)C1 (stereo not drawn)	11µM*	2%	-14%	0%
O=C(c1ccc(Cl)cc1)n1nc(-c2ccccc2)nc1NCc1ccco1	15%	x	14%	x
O=C(c1ccc(-c2ccccc2Cl)o1)N1CCCCCCC1	5.6µM*	u	-16%	u
O=C(NNc1cc(Cl)cc(Cl)c1)C1CCC1	5.6µM*	9%	-19%	12%
O=c1[nH]c(=O)n(C(c2ccccc2)(c2ccccc2)c2ccccc2)cc1N(CCO)CCO	10µM*	-1%	7%	-20%
COc1ccccc1NC(=O)N(Cc1ccccc1)c1ccccn1	7.1µM*	1%	13%	32%
Cc1ccccc1NC(=O)c1ccccc1OCC(=O)Nc1ccc(Br)cc1	x	x	x	-41%
Cc1cc(-n2c(=O)[nH]c(=O)n(C)c2=O)ccc1Oc1ccc(S(=O)(=O)C(F)(F)F)cc1	x	-4%	x	x
COc1ccc2[nH]c3c(c2c1)CNCC3	-14%	2%	5%	0%
CC(C)Cc1nc2ccccc2n1CCc1ccccc1	13µM*	18%	u	-7%
CCC(C)c1ccccc1OCC(=O)Nc1ccc(S(=O)(=O)Nc2cc(C)on2)cc1 (stereo not drawn)	-6%	0%	3%	3%
Cc1ccc(NC(=O)C2CCN(S(=O)(=O)c3cccs3)CC2)cc1C	8.9µM*	-9%	3%	-36%
O=C(Nc1ccc2c(c1)OCO2)c1cc(C2CCCCN2C(=O)CCCc2ccccc2)on1 (stereo not drawn)	8.9µM*	13%	-20%	-34%
CCOC(=O)C1CCN(c2ncnc3c2oc2ccccc23)CC1	28%	19%	4%	19%
CN(CC(=O)NCCc1ccc(F)cc1)Cc1ccc(Br)cc1	10µM*	21%	5%	-24%
CC(C)(C)SCCNC(=O)/C=C/c1ccc(F)cc1	-24%	14%	-1%	u
O=C(/C=C/c1cccc([N+](=O)[O-])c1)NCCSCc1ccc(Cl)cc1	10µM*	12%	-20%	-19%
SMILES	GLP-1R inv ag	GLP1R ag	GLP1R cytotox	BRCA1 expr up
O=C(Nc1ccc(NC(=O)c2ccco2)cc1)c1ccco1	20%	-3%	-7%	10µM*
CCCCC[C@@H](C)N1C[C@@H](COCc2ccccc2)Oc2cc(N3CC[C@H](O)C3)ccc2S1(=O)=O	u	2%	-2%	-55%
CSc1ccc(CC(=O)N2CCC(n3nccc3NC(=O)C3CC3)CC2)cc1	1%	14%	1%	2.8µM*
O=C(O)c1ccc(COc2ccc([N+](=O)[O-])cc2Cl)cc1	14%	-6%	-22%	13µM*
CCOc1ccc(NC(=O)Nc2ccon2)cc1	-7%	10%	-17%	10µM*
CCC(=O)N1CCc2cc(S(=O)(=O)N3CCN(c4ccccc4F)CC3)ccc21	-17%	-1%	-3%	1%
COc1cc(-c2nnc(SCC(=O)N3c4ccccc4Sc4ccccc43)o2)cc(OC)c1OC	1.3µM*	-3%	-14%	-47%
COc1ccc(OC)c(NC(=O)c2ccc(CN3CCc4ccccc4C3)cc2)c1	11µM*	2%	2%	-4%
CCCCCc1ccc(C(=O)CCC(=O)OCC(=O)N(CC)c2c(N)n(Cc3ccccc3)c(=O)[nH]c2=O)cc1	u	-21%	u	-13%
